# High-throughput results as filed in PubChem.
# The list is not random: actives were taken first. Their share in the collection is about 7.5%.
# Rab9 prom act: activates the Rab9 promoter. Huh7 Rab9 promoter-luciferase reporter, luminescence, 24 h. Potency, µM (top dose mostly 9.22 µM), without a hit: at the top dose activation, negative = inhibition, most hits filed as activators. 2.8% of 320,000 active. AID 485297; also: % of control where 0% means no effect; nearly all actives have a fitted effect of over 60% in size
#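 Stable Rab9-luc Huh7, 1500 cells/well, 2 h settle; cmpd in DMSO, 24 h, 37 °C/5% CO2; luciferase reagent 10 min RT; luminescence.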
# KinaseGlo FLuc: counter-screen: inhibitors of Kinase-Glo firefly luciferase. Potency, µM (doses to about 38.3 µM), for inactives: at the top dose activity change, negative = inhibition, usual class: inhibitors. 0.28% of 200,000 active. Kinase-Glo luciferase, ATP luminescence, 8 min. AID 1379; also: % is scaled to controls: 0 for no effect and ±100 for the full control effect; nearly all actives have a fitted effect of over 60% in size
#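 Kinase-Glo luciferase light output from ATP and luciferin was measured with 10 uM ATP, within the enzyme's linear range. Buffer: 50 mM imidazole pH 7.2, 50 mM KCl, 7 mM MgCl2, 0.01% Tween 20, 0.05% BSA; luminescence read after 8 min at ambient temperature.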
# ELG1 genotoxic: induces genotoxicity in HEK293T cells with luciferase-tagged ELG1; HEK293T ELG1-luciferase reporter, luminescence, 16 h; Potency, µM (series often up to 46 µM), without a hit: top-dose activity change, positive = activation, usual class: activators; 1.3% of 330,000 active; also: % of control where 0% means no effect; nearly all actives have a fitted effect of over 60% in size
#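 Step 1: seed 2,000 HEK293T ELG1-luciferase cells per well. Step 2: add compound or DMSO, incubate 16 hr at 37 °C. Step 3: ONE-Glo, 30 min at room temperature, read luminescence.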
# NPC1 promoter act: activates the NPC1 promoter; Huh7 NPC1 promoter luciferase reporter, 24 h; Potency, µM (top dose mostly 9.22 µM), for the others: at the highest dose activation, usual class: activators; 2.4% of 320,000 active; AID 485313; also: % of control where 0% means no effect; nearly all actives have a fitted effect of over 60% in size
#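 NPC1 promoter–luciferase Huh7 cells; 24 h compound; luminescence.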
# SMN2 splice up: increases expression of the SMN2 splice variant. HEK293 SMN2-luciferase splicing reporter, luminescence, 30-36 h. Potency, µM (titrated, usually from 46.1 µM), for the others: at the highest dose activity change, positive = activation, most hits filed as activators. 2.8% of 210,000 active. AID 1458; also: % of control where 0% means no effect; nearly all actives have a fitted effect of over 55% in size
#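 HEK293 cells carry an SMN2 minigene-luciferase reporter in which exon 7 inclusion puts luciferase in frame. Cells were seeded at 2000 cells/well, attached for 10-12 hours, then exposed to compounds for 30-36 hours at 37C before ONE-Glo luminescence.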
# FLuc counter: firefly luciferase modulation, counter-screen for miR-21 project; purified FLuc, Km substrates, luminescence inhibition; Potency, µM (titrated, usually from 57.5 µM), inactives show top-dose activity change, negative = inhibition, actives largely listed as inhibitors; 6.9% of 360,000 active;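 also: plate controls were vehicle for no effect and reference inhibitor for full effect; nearly all actives have a fitted effect of over 55% in size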
# Target sequence (P08659 whole entry, looked up): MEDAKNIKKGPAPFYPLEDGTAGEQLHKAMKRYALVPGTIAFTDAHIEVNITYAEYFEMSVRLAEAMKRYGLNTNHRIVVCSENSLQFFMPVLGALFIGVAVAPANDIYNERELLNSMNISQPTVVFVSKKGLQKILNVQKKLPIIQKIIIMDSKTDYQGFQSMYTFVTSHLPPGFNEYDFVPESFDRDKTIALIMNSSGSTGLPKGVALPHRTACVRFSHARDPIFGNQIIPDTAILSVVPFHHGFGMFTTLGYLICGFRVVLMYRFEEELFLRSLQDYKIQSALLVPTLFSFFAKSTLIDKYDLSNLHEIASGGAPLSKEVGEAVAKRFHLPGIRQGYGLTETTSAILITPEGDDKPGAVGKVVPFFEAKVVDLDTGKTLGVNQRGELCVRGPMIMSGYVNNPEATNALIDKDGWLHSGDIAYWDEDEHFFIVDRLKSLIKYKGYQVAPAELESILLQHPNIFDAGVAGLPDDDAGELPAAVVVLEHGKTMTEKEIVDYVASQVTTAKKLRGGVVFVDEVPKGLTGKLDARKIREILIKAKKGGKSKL
#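 Biochemical qHTS of compounds, final roughly 60 µM downward over six points, against 10 nM purified firefly luciferase using Km concentrations of substrates (10 uM D-luciferin, 10 uM ATP) in Tris acetate pH 7.5 buffer; luminescence output.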
# Active calls of the source: *; ? = inconclusive; / = not tested or not shown; [ ] = remark or other dose. Calls follow the shape of the dose curve; as a rule, active = well fitted curve in the direction sought with a large enough effect; inconclusive = small, poorly fitted or top-dose-only effect, or another doubt; inactive = no such curve, though single readings can be large; an effect the other way counts as inactive or inconclusive. Potency is read from the fitted curve at half-maximal effect.
SMILES,Rab9 prom act,KinaseGlo FLuc,ELG1 genotoxic,NPC1 promoter act,SMN2 splice up,FLuc counter
CC(=O)N1CCc2cc(NC(=O)c3ccc(C)cc3)ccc21,0.56µM*,-2%,?,?,11µM*,3.8µM*
CCOc1cc(/C=C2/C(=N)N3C(=NC2=O)SN=C3S(C)(=O)=O)ccc1OS(=O)(=O)c1ccccc1,5%,/,5%,0%,/,?
Cc1nn(C)cc1/C=C/C(=O)c1ccc(O)cc1,?,-6%,21µM*,?,-10%[1.84 µM],13µM*
COc1cc(C(=O)NCC(c2cccs2)S(=O)(=O)c2ccc(F)cc2)cc(OC)c1OC (stereo not given),/,/,/,/,/,-10%
CC(=O)Oc1ccc(C(=O)Nc2cccc(C(=O)c3ccc(C)c(C)c3)c2)cc1,1%,1%,0%,-12%,6%,2%
CCN1CCN(CCCNC(=O)C2CCCN(c3nc4c(C)cc(C)cc4s3)C2)CC1 (stereo not given),3%,/,?,17%,/,17µM*
O=C(COc1ccc(Cl)cc1)OCc1csc(Nc2ccccc2)n1,-2%,1%,2%,-1%,-7%,-17%
O=C(OCCOc1ccccc1)c1cccc(S(=O)(=O)N2CCOCC2)c1,4%,/,-1%,-6%,/,3%
O=C1Nc2ccccc2N(O)N1c1cc(-c2cccc(Cl)c2)no1,12%,14%,1%,3%,/,21µM*
CCc1cccc(NC(=O)Cn2c(C(=O)OC)cc3sc(Cl)cc32)c1,/,/,/,/,-5%,2%
CCn1c(O)c(/C=C2\C=Nc3ccccc32)sc1=O,1.4µM*,2%,6.5µM*,?,22µM*,2.7µM*
Cc1ncc(CO)c(CNc2ccc(-c3nc4ccccc4[nH]3)cc2)c1O,1.6µM*,/,?,1µM*,/,3.4µM*
CCOC(=O)C1=C(CS(=O)(=O)c2ccc(F)c(C)c2)NC(=O)NC1c1ccccc1OC (stereo not given),/,/,/,/,16%,-6%
CCCN(S(=O)(=O)c1ccccc1F)S(=O)(=O)c1ccccc1Br,-3%,/,-8%,-1%,/,-1%
CCOc1ccc(Nc2cc3n(c(=O)n2)CCc2cc(OC)c(OC)cc2-3)cc1,-1%[1.84 µM],/,?,-5%,/,13µM*
O=C(Nc1nc2ccsc2c(=O)s1)c1ccc(Cl)cc1,0.1µM*,/,?,0.25µM*,/,0.21µM*
Cc1ccnc(NC(=O)/C=C/c2ccccc2[N+](=O)[O-])c1,0.56µM*,-29%,2.6µM*,2µM*,2.8µM*,3.4µM*
Cc1ccc(C)c(Nc2cc(C(=O)NCc3cccnc3)c3ccccc3n2)c1,1%,/,-10%,0%,/,?
COC(=O)c1cn(NC(=O)C2CCCCC2)c(=O)c2ccccc12,6.3µM*,7%,-6%,2%,-2%,3%
O=S(=O)(c1cccc(Cl)c1)c1nnn2c1nc(NCc1ccc3c(c1)OCO3)c1sccc12,/,/,/,/,/,-8%
CCOC(=O)c1ccc(NC(=O)CC2C(=O)N(c3cccc(C)c3)C(=O)N2CCOC)cc1 (stereo not given),/,/,/,/,11%,-3%
COc1ccc(-n2nc(C(=O)NCC(=O)N3CCCC3)c3ccccc3c2=O)c(OC)c1,8%,/,10%,-2%,/,13µM*
Cc1ccc(NC(=O)c2sc(N)nc2C)cc1,2.2µM*,/,21µM*,2.5µM*,/,21µM*
CCN1C(=O)/C(=C/N2CCc3ccccc32)SC1=S,3.2µM*,-12%,6.5µM*,2.8µM*,10µM*,?
CN1CCN(C(=O)/C(C#N)=C/c2ccc(F)cc2)CC1,-3%,-1%,11%,-16%,7%,5%
SMILES,Rab9 prom act,KinaseGlo FLuc,ELG1 genotoxic,NPC1 promoter act,SMN2 splice up,FLuc counter
CCc1ccc(/C=C2\SC(N3CCCC3)=NC2=O)cc1,-5%,-2%,3%,-1%,-38%,17µM*
Cc1ccc(C(=O)O)cc1NC(=S)NC(=O)c1ccc(-c2ccccc2)cc1,?,0%,?,?,/,1.5µM*
O=C(CC1Nc2ccccc2NC1=O)NCCc1ccccc1 (stereo not given),-2%,-4%,-3%,-1%,-8%,-2%
COc1cc(/C=C2\SC(=S)N(NS(=O)(=O)c3ccc(C)cc3)C2=O)ccc1O,-10%,/,0%,-3%,/,21µM*
O=C(NC(=S)Nc1ccccc1Cl)c1csnn1,3%,-2%,2%,5%,7%,13µM*
COc1ccc(-n2c(=O)c(C)nc3cncnc32)cc1,/,-1%,/,/,-34%,/
O=C(COc1ccc(Cl)cc1)Nc1ncc([N+](=O)[O-])s1,?,4%,?,0.56µM*,?,4.3µM*
COC(=O)c1cc(Cl)c(NC(=O)/C=C/c2ccc(OC)cc2)cc1OC,3%,-1%,8%,-8%,4%,4%
Cc1cccc(C)c1N1CCN(C(=O)Nc2ccc3c(c2)OCCO3)CC1,?,0%,0%,?,-13%,9.5µM*
COc1ccc(/C=C2\SC(=S)N(CC(=O)N(C)C3CCS(=O)(=O)C3)C2=O)cc1 (stereo not given),0%,/,4%,13%,/,19µM*
CCCC1CC(C)(c2csc(Nc3ccc(OCC)cc3)n2)OC1=O (stereo not given),-2%,2%,8%,0%,-92%,19µM*
O=Cc1ccc(OCc2nnc(-c3ccccc3Br)o2)cc1,-1%,/,15%,-2%,/,?
COCC(C)NS(=O)(=O)c1ccc(C(=O)NCCCn2ccc3ccccc32)cc1 (stereo not given),5%,/,-3%,0%,/,-3%
O=C(c1ccc(Cl)s1)N1CCc2ccccc21,2.5µM*,-26%,6.5µM*,?,22µM*,3.8µM*
O=C(NC(=S)Nc1ccc2c(c1)OCCO2)c1cccc2ccccc12,22%,-1%,16%,12%,?,15µM*
CCOC(=O)CCN(c1ccccc1)S(=O)(=O)c1ccc2[nH]c(=O)ccc2c1,/,/,/,/,/,-5%
O=C(NC1CCCCC1)c1cc2nc3c(c(C(F)(F)F)n2n1)CCCC3,3.5µM*,0%,?,?,35µM*,24µM*
CCN(CC)c1nc2c(S(=O)(=O)c3ccccc3)nnn2c2ccc(Cl)cc12,/,/,/,/,-5%,-8%
COc1cc(/C=N/NC(=O)c2cccc(NC(=O)c3ccccc3)c2)ccc1O,20%,/,-8%,16%,/,9.5µM*
Cc1ccc(C(C(=O)Nc2ccc3c(c2)OCO3)N(C)C(=O)/C=C\c2ccc3c(c2)OCO3)cc1 (stereo not given),-1%,-2%,2%,-1%,-1%,-6%
CCCCn1c(N)c(N(CC(C)C)C(=O)CCCc2nc3ccccc3c(=O)[nH]2)c(=O)[nH]c1=O,-3%,/,-3%,-1%,/,2%
COCc1cc(C)nc2sc(C(=O)Nc3ccccc3F)c(N)c12,26%,/,15%,23%,/,19µM*
O=C(NC(=S)Nc1cc([N+](=O)[O-])ccc1O)c1cccnc1,?,1%,8%,19%,-6%,17µM*
O=C(/C=C/c1cccnc1)c1ccccc1O,-1%,/,8%,-4%,/,17µM*
CC(Cc1cccnc1)NC(=O)c1cc(COc2ccc(F)cc2F)on1 (stereo not given),6%,/,-6%,-3%,/,-10%
